Test results as given in PubChem BioAssay.
Active and inactive are the calls of the source. Unless noted, how the calls were made is not given here.

Assays:
[1] = A549 cell viability effects, profiling panel, calcein-AM fluorescence, 48 h, basal (AID 1162); conditions: higher = more signal; further: test concentration not given here
[2] = adipocyte viability effects, profiling panel, cell-based, 3T3-L1 adipocytes, calcein-AM fluorescence, 48 h, basal (AID 1163); conditions: 3T3-L1 adipocytes viability, higher = more signal; further: test concentration not given here
[3] = HepG2 cell viability effects, profiling panel, calcein-AM fluorescence, 48 h, basal (AID 1164); conditions: higher = more signal; further: test concentration not given here
[4] = MM1S cell viability effects, profiling panel, calcein-AM fluorescence, 48 h, basal (AID 1165); conditions: higher = more signal;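 further: viability of MM1S multiple myeloma cells under basal unstimulated conditions; test concentration not given here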
[5] = basal RPMI8226 viability, no added stimulus, profiling panel, cell-based, calcein-AM fluorescence, 48 h, PK04 Diversity Set (AID 1166); conditions: RPMI8226 myeloma viability, higher = more signal;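 further: cells grown under basal conditions without added stimulus; test concentration not given here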
[6] = basal HepG2 mitochondrial membrane potential changes, profiling panel, cell-based, JC-1 fluorescence, 24 h, 100 nL compound (AID 1167); conditions: higher = more signal; further: test concentration not given here
[7] = basal 3T3-L1 adipocyte mitochondrial potential changes, profiling panel, cell-based, JC-1 fluorescence, 3T3-L1 adipocytes, 24 h, 100 nL compound (AID 1168); conditions: JC-1 mitochondrial fluorescence, higher = more signal, called active from +8 up or from −8 down; further: test concentration not given here
[8] = basal RPMI8226 mitochondrial membrane potential changes, profiling panel, cell-based, JC-1 fluorescence, 24 h, 100 nL compound (AID 1169); conditions: RPMI8226 myeloma, JC-1 mitochondrial potential fluorescence, higher = more signal; further: test concentration not given here
[9] = basal MM1S mitochondrial membrane potential changes, profiling panel, cell-based, JC-1 fluorescence, 24 h, 100 nL compound (AID 1170); conditions: higher = more signal; further: test concentration not given here
[10] = A549 lung cancer cell viability effects, profiling panel, resazurin fluorescence, 24 h, PK04 Diversity Set (AID 1171); conditions: higher = more signal, called active from +8 up or from −8 down; further: test concentration not given here
[11] = HepG2 liver cancer cell viability effects, profiling panel, resazurin fluorescence, 24 h, PK04 Diversity Set (AID 1172); conditions: higher = more signal; further: test concentration not given here
[12] = basal S. cerevisiae growth modulation, no modifier, primary screen, OD600, strain BY4716, 24 h, basal condition (AID 1173); conditions: OD600, 24 h, higher = more signal, called active from +8 up or from −8 down
[13] = MM1S myeloma cell viability, profiling panel, resazurin fluorescence, basal, 24 h, PK04 Diversity Set (AID 1174); conditions: higher = more signal, called active from +8 up or from −8 down;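 further: MM1S multiple myeloma cell line; test concentration not given here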
[14] = target: Dihydroorotate dehydrogenase (quinone), mitochondrial (Plasmodium falciparum (isolate 3D7)) (UniProt Q08210); experiment: PfDHODH enzyme inhibitors, primary screen, biochemical, C-terminal His tag, absorbance 600 nm (AID 1175); conditions: DCIP absorbance 600 nm, higher = more signal, called active from +8 up or from −8 down;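 further: recombinant parasite enzyme with a five histidine tag at its C terminus; test concentration not given here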
Dihydroorotate dehydrogenase (quinone), mitochondrial (Plasmodium falciparum (isolate 3D7)), sequence (Q08210 whole entry, looked up): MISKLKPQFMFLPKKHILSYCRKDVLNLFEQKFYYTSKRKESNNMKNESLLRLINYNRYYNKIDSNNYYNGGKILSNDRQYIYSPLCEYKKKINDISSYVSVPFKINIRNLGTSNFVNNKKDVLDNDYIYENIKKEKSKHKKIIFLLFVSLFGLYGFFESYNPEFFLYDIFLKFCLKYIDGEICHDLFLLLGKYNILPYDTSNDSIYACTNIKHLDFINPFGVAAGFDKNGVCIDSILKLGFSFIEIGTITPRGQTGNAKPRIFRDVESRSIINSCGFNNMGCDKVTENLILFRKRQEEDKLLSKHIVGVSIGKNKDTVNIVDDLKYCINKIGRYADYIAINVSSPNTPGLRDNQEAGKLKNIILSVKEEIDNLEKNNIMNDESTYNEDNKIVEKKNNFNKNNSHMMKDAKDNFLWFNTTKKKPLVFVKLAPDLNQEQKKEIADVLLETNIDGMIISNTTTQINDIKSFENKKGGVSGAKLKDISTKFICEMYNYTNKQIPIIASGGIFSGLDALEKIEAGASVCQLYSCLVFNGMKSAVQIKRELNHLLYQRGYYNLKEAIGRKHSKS

[15] = P. aeruginosa biofilm formation inhibitors, primary screen, strain PAO1, LB-PBS medium, absorbance 600 nm (AID 1176); further: test concentration not given here; conditions: P. aeruginosa PAO1 growth/biofilm, A600, 12 h; higher = more signal
[16] = S. cerevisiae RM11-1a growth modifiers, primary screen, strain RM11-1a, OD600, basal, 24 h (AID 1177); conditions: OD600, 24 h, higher = more signal, called active from +8 up or from −8 down;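 further: cultures grown under basal conditions with no added stressor; test concentration not given here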
[17] = E. coli acrAB mutant growth effects, primary screen, E. coli filamentation inducers, strain DRC39, OD650, 24 h (AID 1178); conditions: higher = more signal, called active from +8 up or from −8 down;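 further: growth measured as culture turbidity by optical density at 650 nm; test concentration not given here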
[18] = E. coli acrAB mutant growth effects, primary screen, E. coli filamentation inducers, strain DRC39, OD650, 48 h (AID 1179);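 further: screen aims at cell division blockers that make cells filament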; conditions: E. coli DRC39 delta-acrAB growth, higher = more signal, called active from +8 up or from −8 down
[19] = RPMI8226 myeloma cell viability, profiling panel, resazurin fluorescence, basal, 24 h, PK04 Diversity Set (AID 1180); conditions: higher = more signal;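 further: RPMI8826 multiple myeloma cell line at 5000 cells per well; test concentration not given here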
[20] = target: E3 ubiquitin-protein ligase XIAP (Homo sapiens) (UniProt P98170); experiment: XIAP binders, primary screen, biophysical, small-molecule microarray, fluorescence 635 nm (AID 1181); conditions: small-molecule microarray binding, higher = more signal;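 further: score merges 667 nm emission and signal to noise over triplicate slides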
E3 ubiquitin-protein ligase XIAP (Homo sapiens), sequence (P98170 whole entry, looked up): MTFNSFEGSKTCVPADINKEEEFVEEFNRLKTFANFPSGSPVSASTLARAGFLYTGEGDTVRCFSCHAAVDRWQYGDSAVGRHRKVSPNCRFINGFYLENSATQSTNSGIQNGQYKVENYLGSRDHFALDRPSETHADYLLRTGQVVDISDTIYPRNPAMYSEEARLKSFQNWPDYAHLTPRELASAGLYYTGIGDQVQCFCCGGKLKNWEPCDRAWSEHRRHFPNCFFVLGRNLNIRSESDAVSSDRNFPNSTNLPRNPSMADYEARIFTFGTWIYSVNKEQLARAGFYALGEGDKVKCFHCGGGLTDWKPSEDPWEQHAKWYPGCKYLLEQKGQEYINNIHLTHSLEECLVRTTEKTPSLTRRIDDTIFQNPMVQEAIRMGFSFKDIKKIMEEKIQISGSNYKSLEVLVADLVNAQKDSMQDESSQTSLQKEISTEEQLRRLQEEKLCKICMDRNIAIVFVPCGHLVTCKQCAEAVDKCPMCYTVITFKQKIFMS

Row | SMILES | z-score [1] | z-score [2] | z-score [3] | z-score [4] | z-score [5] | z-score [6] | z-score [7] | z-score [8] | z-score [9] | z-score [10] | z-score [11] | z-score [12] | z-score [13] | composite z-score [14] | z-score [15] | z-score [16] | z-score [17] | z-score [18] | z-score [19] | composite z-score [20]
1 | COc1cc2c(cc1OC)CN(C(=O)[C@@H]1[C@H]3C(=O)O[C@H](c4ccccc4)[C@H](c4ccccc4)N3[C@H](c3ccc(OCCO)cc3)[C@@]13C(=O)Nc1ccc(C#CCCO)cc13)CC2 | -0.433 | 1.06 | -0.857 | -0.369 | -0.987 | -1.56 | 1 (inactive) | -0.862 | -1.04 | 0.519 (inactive) | -0.0794 | 0.66 (inactive) | 0.113 (inactive) | 1.66 (inactive) | 2.75 (inactive) | 1.45 (inactive) | 0.592 (inactive) | -0.13 (inactive) | 0.768 | -0.113
2 | O=C1C[C@@](C(=O)NCc2ccccc2)(c2ccc([N+](=O)[O-])cc2)[C@@H](c2ccc(CO)cc2I)N1C1CCCCC1 | 1.14 | 0.317 | 0.593 | -1.6 | -1.22 | 1.67 | 0.254 (inactive) | -0.572 | 0.576 | 0.75 (inactive) | -0.327 | 0.432 (inactive) | 0.566 (inactive) | 0.634 (inactive) | -0.301 (inactive) | 1.88 (inactive) | 0.445 (inactive) | -0.0118 (inactive) | 0.787 | -0.115
3 | C[N+](C)(C)CCCCCCNC(=O)[C@@H]1C[C@@H]2C(=O)NCC(=O)N2[C@@H]1c1cccc(OCCO)c1 | -0.308 | 0.867 | -1.2 | -2.7 | 0.422 | -0.844 | -0.0181 (inactive) | -0.0934 | -1.39 | 1.46 (inactive) | 0.597 | -1.33 (inactive) | 1.26 (inactive) | -2.3 (inactive) | 3.7 (inactive) | -0.257 (inactive) | -0.858 (inactive) | -0.765 (inactive) | 0.343 | 0.0192
4 | [N-]=[N+]=NCc1ccccc1[C@H]1OC(c2ccc(OCCCO)cc2)=N[C@@]1(Cc1ccccc1N=[N+]=[N-])C(=O)N1CCCCC1 | -0.457 | -0.5 | -0.536 | -2.14 | -2.79 | 1.06 | 0.0871 (inactive) | -0.978 | -1.76 | -0.409 (inactive) | -0.585 | -0.707 (inactive) | -2.42 (inactive) | -0.062 (inactive) | 0.879 (inactive) | 1.66 (inactive) | -0.457 (inactive) | 0.495 (inactive) | -2.94 | -0.0062
5 | COCCOC(=O)N1C(=O)[C@@]2(c3cc(C#CCCO)ccc31)[C@H](C(=O)NC[C@H](O)c1ccccc1)[C@H]1C(=O)O[C@H](c3ccccc3)[C@H](c3ccccc3)N1[C@@H]2c1ccccc1OCCO | 1.27 | 0.904 | 1.21 | -1.96 | -3.05 | -1.36 | 0.833 (inactive) | -0.844 | -0.424 | 0.715 (inactive) | 0.446 | 0.446 (inactive) | 0.0837 (inactive) | 0.246 (inactive) | 1.12 (inactive) | 1.88 (inactive) | 0.136 (inactive) | 0.259 (inactive) | -0.135 | 0.0593
6 | CCOC(=O)C[C@H]1[C@H](OC(=O)c2ccc(C(=O)c3ccccc3)cc2)[C@@H](NC(=O)C2CCCCC2)c2cc(OCCCO)ccc2N1C(=O)Cc1ccc(OC)cc1 | 0.273 | 0.628 | 0.918 | -0.4 | -0.631 | 1.06 | -0.76 (inactive) | 0.368 | -0.812 | -0.0859 (inactive) | -0.531 | -0.741 (inactive) | -0.28 (inactive) | -0.085 (inactive) | -0.346 (inactive) | -0.0363 (inactive) | -0.29 (inactive) | 0.162 (inactive) | -0.353 | -0.141
7 | C=CCNC(=O)[C@H]1[C@@H]2C(=O)O[C@@H](c3ccccc3)[C@@H](c3ccccc3)N2[C@@H](c2ccc(O)cc2)[C@]12C(=O)N(C(=O)OCCOC)c1ccc(C#CC3(O)CCCCCC3)cc12 | 0.904 | 0.76 | 2.26 | -1.2 | -3.53 | -1.84 | 0.509 (inactive) | -0.713 | -0.808 | -0.316 (inactive) | -0.0051 | -0.897 (inactive) | 0.221 (inactive) | 0.157 (inactive) | 0.806 (inactive) | 2.27 (inactive) | 0.665 (inactive) | 0.951 (inactive) | 0.41 | 0.0479
8 | C=CC[C@@]1(C(=O)NCCN2CCOCC2)N=C(c2ccc(OCCCO)cc2)O[C@@H]1c1ccccc1 | -0.181 | 0.458 | -0.253 | 0.672 | 0.418 | 0.603 | -0.672 (inactive) | 0.574 | 0.4 | 1.28 (inactive) | 0.255 | -0.0792 (inactive) | 0.275 (inactive) | 1.61 (inactive) | 1.13 (inactive) | 1.45 (inactive) | 0.297 (inactive) | -0.483 (inactive) | 0.482 | -0.237
9 | OCc1ccc(-c2cc[n+](Cc3cccc(OC(F)(F)F)c3)cc2)cc1 | -1.19 | 0.983 | -0.52 | 0.47 | -0.483 | -0.628 | 0.296 (inactive) | -0.672 | -0.704 | -0.395 (inactive) | -0.0785 | -0.615 (inactive) | -0.297 (inactive) | -5.09 (inactive) | 0.282 (inactive) | -0.327 (inactive) | 0.188 (inactive) | 0.147 (inactive) | -0.784 | 0.222
